# Data reported in PubChem BioAssay (Tox21).
# Records with an inconclusive call do not appear. Where a call stands in place of a potency, no number is given. Calls of active or inactive are those of the source. The call rests on the fitted dose curve; in most records, active means well fitted activation curve with a large enough effect in the repeat runs; inconclusive means weak or mixed curves, or effect the other way; inactive means no such curve, though single readings can be large or run the other way.
# Test: qHTS assay to identify small molecule agonists of the retinoic acid receptor (RAR) signaling pathway (AID 1159553)
# Conditions: C3RL4 RARE luciferase reporter, agonist, 6 h; series mostly up to 73.3 µM
# Outline: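 In this cell-based screen, 1,000 C3RL4 cells per well were cultured overnight, dosed with test chemicals in DMSO for 6 hr, and assessed for RARE luciferase luminescence.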
# Potency means the concentration at half of the fitted maximal effect.
row,SMILES,Potency
1,FC(F)C(F)(F)OCC(Cn1cncn1)c1ccc(Cl)cc1Cl (centres undefined),inactive
2,COC(=O)c1ccccc1S(=O)(=O)NC(=O)Nc1nc(C)nc(OC)n1,inactive
3,O=C(NC(=O)c1ccccc1Cl)Nc1ccc(OC(F)(F)F)cc1,inactive
4,CC(Cc1ccccc1)N(C)Cc1ccco1 (centres undefined),inactive
5,CSSC,inactive
6,Nc1ccc(N=Nc2ccccc2)cc1,0.386 µM (active)
7,Nc1nc(N)nc(Cl)n1,inactive
8,O=C(Nc1ccc(F)cc1F)c1cccnc1Oc1cccc(C(F)(F)F)c1,inactive
9,COP(=S)(OC)Oc1nc(Cl)c(Cl)cc1Cl,inactive
10,ClSC(Cl)(Cl)Cl,inactive
11,CCN(CC)C(=O)N[C@@H]1C=C2c3cccc4[nH]cc(c34)C[C@@H]2N(C)C1,inactive
12,CCC[CH2][Sn]([CH2]CCC)([CH2]CCC)[CH2]CCC,inactive
13,CNC(=O)CSP(=O)(OC)OC,inactive
14,Clc1cc(Cl)c(-c2cc(Cl)c(Cl)cc2Cl)cc1Cl,inactive
15,CCCCON=O,inactive
16,CC(C)NCC(O)c1ccccc1Cl (centres undefined),inactive
17,C[C@H]1[C@H](c2ccc(Cl)cc2)SC(=O)N1C(=O)NC1CCCCC1,inactive
18,C#CCO,inactive
19,Cc1cc2c3c(c1)C(c1ccccc1)=N[C@@H](NC(=O)c1ccncc1)C(=O)N3CC2,inactive
20,COc1ccc(Cc2nccc3cc(OC)c(OC)cc23)cc1OC,inactive

row,SMILES,Potency
1,BrCCCBr,inactive
2,N#Cc1ccc(N(CC(N)=O)CC(F)(F)F)cc1C(F)(F)F,inactive
3,CCNc1nc(NC(C)C(C)C)nc(SC)n1 (centres undefined),inactive
4,O=[N+]([O-])c1cccc2cccc([N+](=O)[O-])c12,inactive
5,COCCC#N,inactive
6,CCCCCCCCCCCCCCn1cc[n+](C)c1,inactive
7,C[N+]1(C)[C@@H]2CC[C@H]1CC(OC(=O)C(CO)c1ccccc1)C2 (some centres undefined),inactive
8,C=CC(=C)C,inactive
9,O=C(N[C@H]1N=C(c2ccccc2F)c2cccc3c2N(CC3)C1=O)c1cc2ccccc2[nH]1,inactive
10,Cc1ccn2nc(S(=O)(=O)Nc3c(F)cccc3F)nc2n1,inactive
11,O=[N+]([O-])c1ccccc1-c1ccccc1,inactive
12,CN1[C@@H]2CC[C@H]1CC(O)C2 (some centres undefined),inactive
13,CN,inactive
14,CC(C)=CCN1CC[C@@]2(C)c3cc(O)ccc3C[C@@H]1[C@@H]2C,inactive
15,CC1CN1 (centres undefined),inactive
16,CC(Cc1ccc2c(c1)OCO2)NO (centres undefined),inactive
17,O=[N+]([O-])c1ccc(CCl)cc1,inactive
18,CC1CCCC1,inactive
19,Oc1ccc([C@H]2CNCc3c2ccc(O)c3O)cc1O,23.7 µM (active)
